HCMV inh – human cytomegalovirus inhibition; AID 1259415; activity change, negative = inhibition, % at 57.5 µM; HFF cells, HCMV-luciferase reporter, 72 h; active compounds read low; 410,000 compounds, 4.5% hits; in the data active means activity change below about -60%; inconclusive means no clear call, values can overlap the other calls; inactive means above about -39%
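Human foreskin fibroblasts infected with luciferase-reporter HCMV at MOI 1 PFU/cell, compounds at two doses. Luciferase measured 72 h post infection; normalized to buffer-only basal and Salinomycin (10uM) controls.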
FMDV antiviral – blocks foot and mouth disease virus | FMDV antiviral cell-based qHTS | Potency, µM (titrated, usually from 57.9 µM), for the others: top-dose activity change, negative = inhibition, most hits filed as inhibitors | 410,000 compounds, 1.2% hits | AID 1159524; calls by dose curve; tested in HEK293T cells; further: read-out not given here; potency means the concentration at half of the fitted maximal effect; nearly all actives have a fitted effect of over 45% in size
MARV entry inh – blocks Marburg virus binding to or entry into cells; Marburg virus pseudotyped entry inhibition, cell reporter; Potency, µM (doses to about 37.8 µM), for inactives: at the highest dose activity change, negative = inhibition, hits mostly inhibitors; 300,000 compounds, 1.8% hits; calls by dose curve; tested in HEK293 cells; further: potency means the concentration at half of the fitted maximal effect
LASV entry inh – blocks Lassa virus binding to or entry into cells; AID 540256; Potency, µM (highest dose often 37.9 µM), without a hit: at the top dose activity change, negative = inhibition, hits mostly inhibitors; 300,000 compounds, 1.2% hits; Lassa virus pseudotype entry inhibition, cell reporter; calls by dose curve; tested in HEK293 cells; further: potency means the concentration at half of the fitted maximal effect; nearly all actives have a fitted effect of over 50% in size
HCV inh – inhibitors of hepatitis C virus infection; Huh7.5.1 HCVcc-Cre infection, luciferase reporter, 44 h; Potency, µM (series often up to 41.8 µM), without a hit: at the top dose activity change, negative = inhibition, most hits filed as inhibitors; 340,000 compounds, 3.4% hits; active means well fitted inhibition curve with a large enough effect; inconclusive means small, poorly fitted or top-dose-only effect, or another doubt; inactive means no such curve, though single readings can be large or run the other way; further: potency means the concentration at half of the fitted maximal effect
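1,000 cells/well; 4 h culture; + compound; + HCVcc-Cre (~0.5 moi); 44 h; luciferase substrate, RT 15 min; read 15 sec.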
Numbers without * were called inactive; [ ] = dose if it differs, or a comment. Rows were chosen to be rich in hits. Some 7.9% of all compounds tested hit in one or more screens of this group. On the % scale 0 is the no-effect control and ±100 the full control effect.

For COc1cc(=O)n2c(c1C(=O)N(C)Cc1nonc1C)CCN(C(=O)c1cccc(C)c1C)CC2 the results were FMDV antiviral 13.0%.
For COCCNC(=O)CCCn1c(=O)[nH]c2ccsc2c1=O the results were HCMV inh -3.8, FMDV antiviral -20.1%, MARV entry inh 19.9%[46.1 µM] and LASV entry inh inconclusive.
For COc1ccc(-c2cc([C@H]3[C@@H]4C=CCC[C@@]4(C)C(=O)N3Cc3ccccc3)ccc2F)cc1OC the results were HCMV inh 20.9, FMDV antiviral inconclusive and HCV inh 10µM*.
O=C(O)CN(c1ccc(F)cc1)S(=O)(=O)c1ccc2c(c1)OCCO2 was read as HCMV inh -28.8, FMDV antiviral 15.4%, MARV entry inh -5.3%, LASV entry inh -1.9% and HCV inh 2.2%.
For Nc1ccc2c3c(cccc13)C(=O)N(c1ccccc1)C2=O the results were HCMV inh 21.2, FMDV antiviral 11.3%, MARV entry inh 22.8%[46.1 µM], LASV entry inh inconclusive and HCV inh -21.5%.
COc1cc2nc(N3CCN(c4cc(C)ccc4C)CC3)nc(N)c2cc1OC was read as HCMV inh -98.3*, FMDV antiviral 25.1µM*, MARV entry inh 4.47µM*, LASV entry inh inconclusive and HCV inh 7.08µM*.
For COc1cc2c(cc1OC)CN(CC(=O)Nc1ccc(C)cc1)CC2 the results were HCMV inh -31.7, FMDV antiviral -7.3%, MARV entry inh inconclusive, LASV entry inh 0.5% and HCV inh -1.8%.
`Clc1ccc(Nc2nc(NCCN3CCOCC3)nc(N3CCOCC3)n2)cc1` gave FMDV antiviral -44.6%, MARV entry inh 2.82µM*, LASV entry inh inconclusive and HCV inh -14.9%.
For Cc1[nH]c2ccccc2c1/C=N/NC(=O)c1cccc(F)c1 the results were HCMV inh -30.2, FMDV antiviral 6.0% and HCV inh -3.1%.
O=C(Cn1ncc(Cl)c(Cl)c1=O)NC1CCCCC1 was read as HCMV inh 0.0, FMDV antiviral 35.5µM* and HCV inh 2.82µM*.
CCCNCC1C(Oc2ccc(Cl)cc2Cl)C(=O)N1c1cccc(C)c1C (stereo not drawn) was read as HCMV inh -90.3*, FMDV antiviral inconclusive and HCV inh 31.6µM*.
`CCOC(=O)c1c(NC(=O)c2nn(C)cc2[N+](=O)[O-])sc(C)c1C` gave HCMV inh 65.8, FMDV antiviral 5.6%, MARV entry inh 6.3%[46.1 µM], LASV entry inh 11.1% and HCV inh 3.55µM*.
For CC(=O)Nc1ccc2c3c(cccc13)C(=O)N(c1ccccc1)C2=O the results were HCMV inh -60.4*, FMDV antiviral 19.2%, MARV entry inh 9.6%[46.1 µM], LASV entry inh -15.6%[46.1 µM] and HCV inh -5.5%.
COc1ccc(CNC(=O)CSc2ncc3c(n2)-c2cc(Cl)ccc2N(C)S3(=O)=O)cc1 was read as HCMV inh -1.4, FMDV antiviral -23.5% and LASV entry inh -3.1%[46.1 µM].
For Cc1ccc2c(c1)N(CC(=O)NCCCc1ccccc1)C(=O)c1cccnc1O2 the results were HCMV inh -61.7*, FMDV antiviral inconclusive and HCV inh -21.5%.
Screening Cc1cc(NC2CCCCC2)nc(NCc2ccccc2)n1 returned HCMV inh -93.0*, FMDV antiviral inconclusive, MARV entry inh 11.6µM*, LASV entry inh 23.1µM* and HCV inh inconclusive.
Screening Cc1ccc(S(=O)(=O)N2CCCCC2)cc1NC(=O)CCCOc1ccccc1 returned HCMV inh -6.2, FMDV antiviral -10.1%, MARV entry inh -28.1%[46.1 µM], LASV entry inh inconclusive and HCV inh 10µM*.
Screening O=C(COC(=O)c1ccc(Cl)cc1)NCC1CCCCC1 returned HCMV inh -19.9, FMDV antiviral -5.3%, MARV entry inh -1.1%, LASV entry inh 6.7% and HCV inh 11.1%.
COc1ccc2c(c1)CCc1cc(C(=O)N3CCN(c4ccc(N5CCOCC5)nn4)CC3)sc1-2 was read as FMDV antiviral inconclusive and HCV inh 10µM*.
Screening CCCN(CC(=O)Nc1ccc(Cl)cc1Cl)C(=O)/C=C/c1ccco1 returned HCMV inh -65.6*, FMDV antiviral 3.6%, MARV entry inh inconclusive, LASV entry inh inconclusive and HCV inh inconclusive.
Screening O=c1[nH]c(SCc2c(F)cccc2Cl)nc2c1CCC2 returned HCMV inh -10.9, FMDV antiviral -1.3%, MARV entry inh 22.0%[46.1 µM] and LASV entry inh 0.0%[46.1 µM].
For Cc1ccc(S(=O)(=O)c2nc(-c3cccs3)oc2SCc2ccc(F)cc2)cc1 the results were HCMV inh -11.3, FMDV antiviral 5.1%, MARV entry inh inconclusive and LASV entry inh inconclusive.
For Cc1cccc(C)c1NC(=O)CN1CCN(CCCC(c2ccc(F)cc2)c2ccc(F)cc2)CC1 the results were HCMV inh 6.3, FMDV antiviral 0.0% and HCV inh 2µM*.
`O=C(NCC1Cc2cccc(-c3cccnc3)c2O1)c1ccc2cc[nH]c2c1` (stereo not drawn) gave FMDV antiviral 1.1%.
CCCCn1c2ccc(F)cc2c2nnc(SCCN3CCCCC3)nc21 was read as HCMV inh -30.3, FMDV antiviral inconclusive, MARV entry inh 17.4%[46.1 µM], LASV entry inh -12.9%[46.1 µM] and HCV inh inconclusive.
O=C(Nc1ccc(-n2cccc2)cc1)C1=COC2=NC(=O)N(Cc3ccccc3)CCN12 was read as HCMV inh -87.1*.
`CC(=O)N1CCc2cc(S(=O)(=O)N3CCOCC3)ccc21` gave HCMV inh -7.0, FMDV antiviral -1.2%, MARV entry inh 4.7%, LASV entry inh -9.4% and HCV inh 8.4%.
`CN1/C(=C\C(=S)Nc2ccccc2)C(C)(C)c2ccccc21` gave HCMV inh -70.9*, FMDV antiviral -20.7%, MARV entry inh inconclusive, LASV entry inh -15.7%[46.1 µM] and HCV inh inconclusive.
Screening CCOC(=O)N1CCN(C(=O)c2ccc(N(C)S(=O)(=O)c3ccc(C)cc3)cc2)CC1 returned HCMV inh -19.2, FMDV antiviral -21.1% and HCV inh 14.1µM*.
Screening COP(=O)(OC)SCn1c(=O)oc2cc(Cl)cnc21 returned HCMV inh 16.4.
O=S(=O)(c1cccs1)N1CCN(c2cccc(Cl)c2)CC1 was read as HCMV inh -5.3, FMDV antiviral -8.4%, MARV entry inh -17.1%, LASV entry inh inconclusive and HCV inh 17.5%.
`O=S(=O)(Nc1ccc(-c2ccc(N3CCCC3)nn2)cc1)c1cccc(C(F)(F)F)c1` gave HCMV inh -1.0, FMDV antiviral 17.4% and LASV entry inh 4.3%[46.1 µM].
CC(C)C(NC(=O)Cc1ccccc1)C(=O)N1CCN(c2cccc(Cl)c2)CC1 (stereo not drawn) was read as HCMV inh -101.0*, FMDV antiviral inconclusive and HCV inh 11.2µM*.

Compound activity (PubChem)
